# Among all 48,000 compounds or so, about 13,000 (27%) showed an effect of 50% or more. Some of the results follow.
# Tested on: Wolbachia pipientis
# Assay: Anti-Wolbachia Cell-Based Screen
# Type: functional
# Parameters: scale not given: in the data most compounds retested in dose-response had high values
# Conditions: 5 µM
row,SMILES,Percent Effect [%]
1,CC(c1cc(F)ccc1F)N1CCN(C(=O)c2ccc(=O)[nH]c2)CC1 (configuration not stated),-31.75
2,CN1CCCN(Cc2nc(Cc3ccccc3)n[nH]2)CC1,19.97
3,Cc1nccn1-c1cc(CNC(=O)CCNC(=O)C2CCCC2)ccn1,5.543
4,CC(C)c1cc(N2CCC(N)CC2)n2nccc2n1,-3.508
5,CNC(=O)[C@@H]1[C@H]2CN(Cc3ccoc3)CCN2C[C@H]1c1ccccc1,117.2
6,O=C(O)C(F)(F)F.O=C1CC2(CCCCN2C(=O)Cc2ccccc2)CN1c1cccnc1 (configuration not stated),-0.631
7,Cc1noc(C)c1CN(C)C(=O)C1(N)CCCCC1,-29.06
8,O=C(NCCN1CCCCC1)c1scnc1Cl,1.584
9,CCc1nnc(CN2CCCC(c3cc(C(F)(F)F)[nH]n3)C2)o1 (configuration not stated),-1.93
10,CN(Cc1ccncc1)C1COC2(CCN(Cc3cccs3)CC2)C1.O=C(O)C(F)(F)F.O=C(O)C(F)(F)F.O=C(O)C(F)(F)F (configuration not stated),100.2
11,Cc1cnn(C2CCCN(C(=O)c3cc(-c4ccco4)[nH]n3)C2)c1 (configuration not stated),10.35
12,CCS(=O)(=O)N1CCC2(CC1)c1ncc(-c3cccnc3)n1CCN2C,107
13,O=C1N(CCc2ccccc2)CCCC12CCN(C(CO)CO)C2 (configuration not stated),-2.358
14,CC(C)NC(=O)[C@@H]1CCO[C@@H]2CCN(c3ncccn3)C[C@H]21,-20.97
15,CCc1noc(CCCC(=O)Nc2cc(C(F)(F)F)c[nH]c2=O)n1,7.764
16,Cc1ccc(C(=O)N2CCCC(CNS(=O)(=O)C(C)C)C2)cc1 (configuration not stated),-19.42
17,Cc1cccc(SC2CCN(C(=O)CCCS(N)(=O)=O)CC2)c1,79.05
18,CN(CC1CCCCC1)C(=O)c1cn(C)nc1-c1cccnc1,20.64
19,FC(F)Oc1ccc(CN2CCOC3(CCOCC3)C2)cc1Cl,7.261
20,CSc1cccc(CN(C)C(=O)C2CC(=O)N(CCN(C)C)C2)c1 (configuration not stated),0.2115
21,CC1=Nc2c(c(=O)[nH]n2C(C)C)C(c2ccccc2)S1 (configuration not stated),3.045
22,Cc1nc(C)n(C2CCCN(C(=O)c3cc4ccccc4n3C)C2)n1 (configuration not stated),8.769
23,Cc1c[nH]nc1C1CN(c2ncccn2)CCO1 (configuration not stated),139.2

row,SMILES,Percent Effect [%]
1,COCCOCC(=O)Nc1ccccc1F,116.5
2,CC(C)c1ncc(-c2cc(C3CCC3)nc(N)c2C#N)cn1,96.4
3,CCn1ncnc1CN1CCOC(Cc2cccc3ccccc23)C1 (configuration not stated),-5.971
4,c1cc2c(cc1CN1CCC(Cc3noc(C4CC4)n3)CC1)OCCO2,75.34
5,CCOCCNCc1cc(O)c2cc(C)ccc2n1,-3.741
6,CC(C)c1nc(N2CC[C@@H](N(C)CCc3ccccn3)[C@H](O)C2)no1,-7.34
7,O=C(NCc1cnn(-c2ccc(F)cc2F)c1)C1CCCO1 (configuration not stated),2.744
8,CN1CCCC(C(=O)N2CCC(Oc3ccc(C#N)cn3)CC2)C1 (configuration not stated),3.335
9,O=C(c1cc(C2CC2)on1)N1C[C@H]2CC[C@](O)(c3ccccc3F)[C@H]2C1,127.6
10,COc1ccccc1OC1CN(C(=O)c2c(C)nc3ccc(C)cn23)C1,-16.35
11,c1cn(Cc2ccc(N3CCCN(C4CCCC4)CC3)nc2)cn1,96.41
12,Cc1ccsc1-c1nnc(C2CCN(Cc3ccc(F)cc3)CC2)o1,-8.577
13,CCCn1nc2c(cc1=O)CN(Cc1nc(CCOC)no1)CC2,3.931
14,Cc1ccnc(NCCNC(=O)Cc2c(C)[nH]c3c(C)ccc(C)c23)c1,-11.21
15,CC(C)c1nc2c(n1C)CCN(CC(=O)Nc1ccncc1)C2,127.6
16,Cn1cnc(S(=O)(=O)NCCCN2CCOCC2)c1Cl,-0.729
17,COc1cc(C)nc(N2CCN(C(=O)CCn3cc(C)cn3)CC2)n1,-7.08
18,Cn1ccc(C(=O)N2CCC(Cc3cnc4[nH]ccc4c3)C2)n1 (configuration not stated),135.4
19,COc1ccc2c(c1)CCCN2C(=O)CNCC1CN(C)CCO1 (configuration not stated),15.31
20,COc1c(C2CCCN2C(=O)c2cscn2)c(C)nn1C (configuration not stated),88.43
21,CCn1cncc1C1CC(=O)Nc2c1c(C)nn2C (configuration not stated),-2.495
22,CCOCc1nc2c(c(N(C)Cc3nonc3C)n1)CCNCC2,2.534
23,NC(=O)C1CCN(C(=O)c2cc(Br)ccc2-n2cnnn2)CC1,120.4

row,SMILES,Percent Effect [%]
1,Cc1cc(C)c(CNC(=O)N2CCCC2c2cccc(F)c2)c(=O)[nH]1 (configuration not stated),115.9
2,CCc1nccn1C1CCCN(C(=O)c2ccn(-c3ccccc3)n2)C1 (configuration not stated),-25.66
3,CNS(=O)(=O)c1ccccc1N1CCN(C(=O)NC(C)C)CC1,-1.761
4,CCCn1nccc1-c1nccnc1CC1CCN(C(C)=O)CC1,113
5,CN(c1ccc(F)c(F)c1)S(=O)(=O)c1cc(C(=O)O)cs1,2.683
6,CCOc1ccc2ccccc2c1CNCC1CCS(=O)(=O)C1.Cl (configuration not stated),-1.499
7,CCN(CC1CC1)C(=O)NCc1nnc2n1CCC2,96.27
8,Cc1cc(C(=O)N(C)CCCn2cccn2)nc(N)n1,99.09
9,CC(=O)N1CCC(NC[C@H]2Cn3c(-c4ccccc4)cnc3CO2)CC1,-3.853
10,Cc1cc(NC(N)=O)ccc1C(=O)N(C)C,10.57
11,COCC(=O)N1CCCCC1c1nc(CN(C)C(C)=O)cc(N(C)C)n1 (configuration not stated),103.1
12,O=C(Nc1ccccc1)C1CCN(C(=O)COc2ccccc2F)CC1,17.88
13,OC(COCc1ccccc1)CSc1nnc(C2CC2)n1C1CC1 (configuration not stated),6.526
14,CCCOCCn1ncc(N2CCc3ccccc3C2)cc1=O,-4.867
15,O=C(CCc1cn[nH]c1)N1C[C@@H](CN2CCOCC2)C[C@H](CO)C1,10.13
16,CC1(C)CN(CC(F)(F)F)CCN1CC(=O)NC1CC1,-2.584
17,CC(C)N(Cc1cccc(Cl)c1)Cc1nnsc1Cl,2.005
18,COCC1CCCCN1C(=O)c1cc(-c2cccc(OC)c2)n[nH]1 (configuration not stated),-6.685
19,COCc1noc(-c2ccc(N(C)Cc3c(C)n[nH]c3C)nc2)n1,-8.806
20,CCSCCC(=O)NCCn1nc2ccccn2c1=O,-5.498
21,Cc1n[nH]c(C2CN(C(=O)c3cc(C)sc3C)CCO2)n1 (configuration not stated),-9.628

# Reference: ChEMBL document CHEMBL3988442, “University of Dundee, Small-Polar-MMV Screening Library” (2021)
